VCAM1 TNFa inh: inhibitors of TNFa-induced VCAM1 expression, primary screen, imaging, HUVEC, TNFa stimulus, immunofluorescence | HUVEC TNFa-induced VCAM-1 immunofluorescence, high-content imaging | inhibition, % at 2 µM | 0.48% of 95,000 active | AID 802, 2007;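 active means inhibition above the batch mean plus 3 SD, with images confirmed as a hit by eye, cut at about 37% in these data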;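 further: 0% = TNF-stimulated DMSO wells and 100% = unstimulated control wells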
cytoskel mod: modifiers of F-actin cytoskeleton organization, primary screen, imaging, HUVEC, phalloidin staining, high-content imaging; HUVEC TNFa F-actin phalloidin imaging; inhibition, % at 2 µM; 0.18% of 91,000 active;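 active means inhibition above the batch mean plus 3 SD and confirmed as a hit by visual image inspection, cut at about 30% in these data, passing the limit was not always enough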
sdo1 growth: growth rescue of sdo1-depleted yeast, primary screen, S. cerevisiae, bone marrow failure model | z-score at 10 µM | 0.21% of 140,000 active | S. cerevisiae sdo1-depleted JHY4D growth rescue, OD600 30 h; active compounds read high; pdr5 snq2 efflux-pump mutant strain;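 active means z-score above 3 at both the 24 hr and the 30 hr optical density reads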;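 further: z-score against mean and SD of all compound wells on the same plate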
E-sel TNF inh: E-selectin induction blockers in HUVEC – imaging, immunofluorescence, high content, primary screen; 0.71% of 120,000 active; HUVEC TNFa-induced E-selectin immunofluorescence; inhibition, % at 2 µM;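 active means inhibition above the batch mean plus 3 SD, and confirmed as a hit on visual image review, cut at about 43% in these data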;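 further: 0% = TNF-stimulated DMSO wells and 100% = unstimulated control wells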
TNFa cytotox: cytotoxicity in TNFa-stimulated HUVEC, primary screen, cytotoxicity control for VCAM1 expression modulator project, imaging, Hoechst nuclei count; HUVEC TNFalpha-stimulated, Hoechst cell count; cell count reduction, % at 2 µM; 0.17% of 93,000 active; AID 848, 2007;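 active means cell count reduction exceeding the screen mean by over 5 SD, scaled to untreated wells per plate, cut at about 78% in these data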;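 further: cells counted after 24 h of TNF alpha exposure following the 1 h pretreatment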
Phagocytosis inh: inhibitors of macrophage phagocytosis, primary screen, imaging, J774A.1 cells, IgG beads; 0.07% of 110,000 active; inhibition, % at 5 µM; J774A.1 macrophage IgG-bead phagocytosis;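 active means inhibition above the mean of the plate negative controls plus 5 SD, cut at about 13% in these data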;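 further: phagocytic index as fraction of beads internalized from green versus red external bead signal; plate controls were DMSO negative control for no effect and cytochalasin-D positive control for full effect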
SDO1 rescue DR: SDO1-depleted yeast growth rescue, concentration-response, diseases of bone marrow failure, JHY4D, OD600. shares compounds with sdo1 growth. S. cerevisiae JHY4D (SDO1-depleted) growth rescue, 30 h; active compounds read high; efflux-deficient strain, SNQ2 and PDR5 mutated. OD recovery (no concentration beside the values). 44% of 440 active;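 active means yeast growth recovered at 30 hours, either rising with dose fitted slope above 0.001 or with average optical density gain above 0.07, some results past the limit were not filed as active; inactive means growth falling with dose or no effect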;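 further: gain in OD600 from 0 h to 30 h averaged across all seven doses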
Starred values were filed as active, the others as inactive; . = no result given. Most compounds without a hit are left out; they make up all but 1.2% or so of the library.

SMILES | VCAM1 TNFa inh | cytoskel mod | sdo1 growth | E-sel TNF inh | TNFa cytotox | Phagocytosis inh | SDO1 rescue DR
O=C(CSc1nc2ccc(NC(=O)CSc3nnnn3-c3ccccc3)cc2s1)Nc1ccccc1 | . | . | -0.67 | 8 | . | -4 | .
CCCCCCCC#Cc1ccccc1/C=N/S(=O)c1ccc(C)cc1 (centres undefined) | . | . | 13* | . | . | . | 0.067
CCc1cccc2c(SCC(=O)NCC3CCCO3)nc(-c3ccc(F)cc3)nc12 (centres undefined) | 8 | 18 | 0.88 | 1 | -8 | 0 | 0.042
O=C(N/N=C/c1cccc([N+](=O)[O-])c1)C1CC(=O)N(c2ccc(Cl)cc2)C1 (centres undefined) | -5 | -8 | -1.2 | -17 | 6 | 0 | .
COc1ccc(O[C@H]2C=C[C@@H](c3ccccc3)O[C@@H]2CO/N=C(\C)CCC(=O)OC[C@H]2O[C@H](c3ccccc3)C=C[C@@H]2Oc2ccc(OC)cc2)cc1 | . | . | 0.21 | . | . | . | .
COc1ccc(NC(=O)COC(=O)/C=C/C(=O)OCC(=O)Nc2ccc(OC)c(Cl)c2)cc1Cl | . | . | 1.4 | . | . | . | 0.044
CC(C)CCn1nnnc1C(c1ccc(F)cc1)N1CCC(C(N)=O)CC1 (centres undefined) | . | . | 3.5* | -38 | . | 0 | 0.062
S=C(Nc1ccccc1)Nc1nc2ccccc2n1CCOc1ccc(Br)cc1 | . | . | 7.6* | . | . | -6 | 0.089*
CN(C)c1ccc(/C=[N+](\[O-])C2N(c3ccccc3)C(=S)SC2(C)C)cc1 (centres undefined) | . | . | 7.9* | . | . | -2 | 0.034
Cc1ccc2cc(C#N)c(SCC(=O)Nc3ccc4sc(C)nc4c3)nc2c1 | 4 | 20 | 2.2 | -40 | -13 | -1 | 0.1*
O=C(CCCn1c(=O)[nH]c2cc(Cl)ccc2c1=O)NCCC1=CCCCC1 | -1 | -5 | 6.7* | -10 | -8 | -1 | 0.091*
O=C(CCC(=O)OCC(=O)c1ccc(Cl)cc1)NC1CCCCC1 | 9 | -16 | -0.12 | 14 | 8 | . | .
O=C(CSc1nnc(SCC(=O)c2ccco2)s1)c1ccco1 | -10 | -11 | 2.5 | 6 | 6 | . | 0.062
C=CCNC(=O)c1c(-c2c(F)cccc2Cl)noc1C | -5 | . | 0.78 | 22 | -59 | . | .
CC1(C)C(=O)OC(c2ccccc2)C2(CCCC2)C1=O (centres undefined) | 13 | 1 | 3.2* | 16 | -7 | 2 | 0.061
COc1ccccc1C1=NNC(=Nc2cccc(S(=O)(=O)N(C)C)c2)SC1 | . | . | . | -19 | . | . | .
COc1ccc(/C=N\NC(=O)COc2ccc(Cl)cc2Cl)c(C(=O)O)c1OC | . | . | 2.5 | . | . | -4 | 0.042
CCN(CC)S(=O)(=O)c1ccc(C(=O)Nc2cc3oc4ccccc4c3cc2OC)cc1 | . | . | 1.2 | . | . | . | 0.02
Cc1cc(C(=O)Nc2sc3c(c2C#N)CCC(C)C3)cs1 (centres undefined) | -35 | -6 | 2.2 | -7 | 20 | -4 | 0.055
COc1ccc(NS(=O)(=O)c2cccc(NC(=O)c3ccc(S(=O)(=O)N4CCCCCC4)cc3)c2)cc1 | . | . | 0.16 | -14 | . | -3 | .
CCOC(=O)C1C(c2cccc([N+](=O)[O-])c2)C2C(=O)NN=C2CC1(C)O (centres undefined) | . | . | . | -1 | . | . | .
COc1ccc(Cl)cc1C(=O)NNC(=O)CN1C(=O)C2CC=CCC2C1=O (centres undefined) | . | . | . | 8 | . | . | .
Cc1cccc(NC(=O)COC(=O)CNC(=O)C2CCCCC2)c1 | -10 | 1 | 5.7* | -6 | -26 | 0 | 0.067
Cc1cc(C(=O)COC(=O)c2ccc(Br)o2)c(C)n1C | . | . | . | 0 | . | . | .
CN(C)c1ccnc(NCc2ccccc2)c1C#N | -20 | 8 | 0.32 | -30 | -1 | 0 | .
SMILES | VCAM1 TNFa inh | cytoskel mod | sdo1 growth | E-sel TNF inh | TNFa cytotox | Phagocytosis inh | SDO1 rescue DR
CC12CCC(C(=O)Nc3nccs3)(OC1=O)C2(C)C (centres undefined) | -2 | -10 | 3* | 1 | 6 | . | 0.091*
CCN(C(=O)CN1CCOCC1)c1c(N)n(Cc2ccccc2)c(=O)[nH]c1=O | . | . | . | -22 | . | . | .
CCCc1nnc(NC(=O)C(CC)OC(=O)c2cc(C)nc3ccccc23)s1 (centres undefined) | -17 | 5 | 12* | 16 | -32 | . | 0.039
COc1ccc(CNC(=O)CSc2ccc(Br)cc2)cc1OC | . | . | 0.55 | -1 | . | -2 | .
Cc1cc(N2CCOCC2)nc(SCC(=O)c2ccccc2)n1 | . | . | 0.31 | -21 | . | 0 | 0.085*
CC(=O)N=Nc1[nH]c(N)c2ccccc12 | . | . | . | -27 | . | . | .
Cc1cccc(OCC(=O)N/N=C/CC(C)c2ccccc2)c1C (centres undefined) | . | . | -0.38 | . | . | 2 | .
Cc1ccc(C(=O)COC(=O)CCC(=O)NC2CCCCC2)cc1C | 5 | -11 | 8.2* | 9 | -13 | -2 | 0.057
Cc1cc(C)cc(OC(=O)CCN2C(=O)c3ccccc3C2=O)c1 | 5 | 0 | 0.31 | -22 | -26 | . | .
CCOc1ccc(C(F)(F)F)cc1NC(C)=O | 2 | -18 | 0.6 | . | 15 | 1 | .
Cc1[nH]c2ccccc2c1C(=O)CN1CCN(C2CCCCC2)CC1 | 6 | 5 | 9.1* | -1 | -39 | 2 | 0.045
O=C(/C(=C(\[O-])c1ccccc1)[n+]1ccc2ccccc2c1)c1ccccc1 | . | . | 7.9* | . | . | -4 | 0.039
Cc1ccc(C(=O)COC(=O)c2ccc(Br)o2)cc1C | -4 | -14 | 3.7* | . | 2 | 0 | 0.081*
Cc1ccc(S(=O)(=O)C2(C(=O)N3CCN(c4cc(C)ccc4C)CC3)CC2)cc1 | . | . | . | -11 | . | . | .
CC(CC(=O)N1CCN(c2ccc(C(F)(F)F)cn2)CC1)n1ccnc1 (centres undefined) | . | . | . | 12 | . | . | .
C=CCOC(=O)Nc1c(C(=O)OC)[nH]c2ccccc12 | 6 | 27 | 3.9* | -24 | -28 | -1 | 0.029
Cc1c(NS(=O)(=O)c2ccc3c(c2)Cc2ccccc2-3)c(=O)n(-c2ccccc2)n1C | . | . | . | -8 | . | . | .
CCOC(=O)C1=C(C)N(C)C(=O)NC1c1cc2c(cc1[N+](=O)[O-])OCO2 (centres undefined) | . | . | . | 7 | . | . | .
O=C(Nc1ccccc1)C1CC(=O)N(C2CCCCC2)C1 (centres undefined) | 3 | 2 | 4.1* | -43 | 9 | 1 | 0.053
Cc1cccc2nc(-c3ccccc3)nc(N[C@@H](CO)c3ccccc3)c12 | . | . | -2.1 | . | . | -2 | .
CCOC(=O)N1CCC(N2CCCC(CO)(Cc3cccc(OC)c3)C2)CC1 (centres undefined) | . | . | . | -14 | . | . | .
CCN1C(=O)c2cccc3c(S(=O)(=O)Nc4c(C)n(C)n(-c5ccccc5)c4=O)ccc1c23 | -6 | 6 | 0.33 | -15 | -5 | -1 | .
CCOC(=O)c1[nH]c(COC(=O)C2CC(=O)N(Cc3ccccc3)C2)c(C(=O)OCC)c1C (centres undefined) | 35 | -1 | 4.6* | . | -35 | 4 | 0.046
COc1ccc(/C=N/n2cc(-c3ccc(OC)cc3)nc2N)cc1 | 20 | 2 | -1.6 | -21 | -14 | 0 | .
CC1Cc2ccccc2N1CC(=O)NCc1ccccc1Cl (centres undefined) | . | . | -0.88 | -4 | . | -5 | .

High-throughput results as filed in PubChem BioAssay.
